MCF10A rerep: A quantitative high throughput screen for small molecules that induce DNA re-replication in MCF 10a normal breast cells | MCF 10A DNA re-replication, Hoechst nuclear intensity, 48 h | AID 624296, 2012 | hit rate 2.9% among 350,000 | Potency, µM (doses to about 46.1 µM), for the others: at the highest dose activity, positive = re-replication, hits mostly activators; also: potency is read from the fitted curve at half-maximal effect; % of control where 0% means no effect; nearly all actives have a fitted effect of over 50% in size
DT40 TDP1 CPT: qHTS for Inhibitors of human tyrosyl-DNA phosphodiesterase 1 (TDP1): qHTS in cells in presence of CPT | chicken DT40 Tdp1-/-;hTDP1 cells + 20 nM CPT, ATP luminescence, 48 h | Potency, µM (titrated, usually from 46.2 µM), without a hit: top-dose activity change, negative = growth inhibition, actives largely listed as inhibitors | hit rate 12% among 420,000 | AID 686979, 2013; also: potency is read from the fitted curve at half-maximal effect; % is scaled to controls: 0 for no effect and ±100 for the full control effect; nearly all actives have a fitted effect of over 55% in size
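Chicken DT40 Tdp1-/- cells stably complemented with human TDP1 were seeded at 400 cells/well in medium containing 20 nM camptothecin, exposed to pin-transferred compounds, and grown at 37 °C for at least 48 hr. Viability was read as ATP luminescence.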
Chronic BCR inh: qHTS Assay to Find Inhibitors of Chronic Active B-Cell Receptor Signaling. hit rate 0.05% among 340,000. ABC-DLBCL IkBa-CBG/CBR reporter, luminescence ratio, 4 h. Potency, µM (titrated, usually from 46.1 µM), inactives show at the top dose activity change, negative = inhibition, usual class: inhibitors. AID 493014, 2011; active = well fitted inhibition curve with a large enough effect in the signal ratio, with a control signal flat, not every such curve was filed as active; inconclusive = small, poorly fitted or top-dose-only effect, or effect the other way, or a change in a side signal; the % refers to the signal ratio;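 also: potency is read from the fitted curve at half-maximal effect; plate controls were basal doxycycline-induced cells for no effect and cells given 10 µM MG132 for full effect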
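Cell line TMD8 (human ABC DLBCL), stably expressing tet-inducible CBG68-IkBa fusion and CBR; IMDM/0.5% FBS; cpd up to 46 uM; dox induction, 4 h, 37C/5% CO2; dual luminescence; green/red ratio; MG132 control.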
SW480 rereplic: A quantitative high throughput screen for small molecules that induce DNA re-replication in SW480 colon adenocarcinoma cells. SW480 DNA re-replication, Hoechst DNA content imaging, 48 h. Potency, µM (top dose mostly 46.1 µM), for the others: top-dose re-replication activation, usual class: activators. hit rate 1.8% among 340,000. AID 624297, 2012; also: potency is read from the fitted curve at half-maximal effect; % of control where 0% means no effect; nearly all actives have a fitted effect of over 55% in size
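Compounds, transferred as 23 nL by pin tool, were incubated with cells for 48 hr; DNA content per nucleus was then quantified by Hoechst staining and fluorescence plate imaging.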
TDP1 cell noCPT: qHTS for Inhibitors of human tyrosyl-DNA phosphodiesterase 1 (TDP1): qHTS in cells in absence of CPT | DT40 Tdp1-/- hTDP1 cells, no CPT, ATP luminescence, 48 h | Potency, µM (doses to about 46.2 µM), for the others: top-dose activity change, negative = growth inhibition, actives largely listed as inhibitors | hit rate 15% among 420,000; also: potency is read from the fitted curve at half-maximal effect; % is scaled to controls: 0 for no effect and ±100 for the full control effect; nearly all actives have a fitted effect of over 55% in size
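Camptothecin absent (DMSO only). Human TDP1-complemented DT40 knockout cells, 400 cells/well, 37 °C for minimum 48 hr; ATP measured via CellTiter-Glo, 30 min dark incubation, luminescence.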
IL1B secr inh: qHTS for Inhibitors of Inflammasome Signaling: IL-1-beta AlphaLISA Primary Screen; hit rate 4.7% among 360,000; activity change, % at 57.5 µM; THP-1 LPS/ATP IL-1B secretion, AlphaLISA, 16 h; hits give low values; AID 743279, 2014; in the data active = activity change below about -50%; inconclusive = mostly about -30% to -49%; also: % is scaled to controls: 0 for no effect and ±100 for the full control effect
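Secreted IL-1B measured by AlphaLISA bead assay after 16 h compound exposure of THP-1 cells; compounds (final up to 57.5 uM) added 1 h before LPS (250 ng/mL) and ATP (1.25 mM) stimulation; lower signal means less secretion.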
* hit, by the source's call; i = inactive; ? = inconclusive; nt = not tested or not shown; [ ] = another dose, or the depositor's remark. Hits are enriched below; roughly 19% of the tested compounds scored in any of these assays. Unless noted, calls follow the shape of the dose curve; as a rule, active = well fitted curve in the direction sought with a large enough effect; inconclusive = small, poorly fitted or top-dose-only effect, or another doubt; inactive = no such curve, though single readings can be large; an effect the other way counts as inactive or inconclusive.

SMILES | MCF10A rerep | DT40 TDP1 CPT | Chronic BCR inh | SW480 rereplic | TDP1 cell noCPT | IL1B secr inh
Cc1cc2ccccn2c1C(=O)c1ccc(F)cc1 | 25% | -4% | 9% | ? | ? | 0
Cc1ccc(-c2cc3cccc[n+]3cc2-c2ccc(C)cc2)cc1 | ? | 0.65µM* | ? | -11% | 1.2µM* | -88*
COCCCNC(=O)CCCn1c(SCC(=O)c2ccc(F)cc2)nc2c(sc3ccccc32)c1=O | nt | 5% | nt | nt | -2% | nt
CCc1nnc2c(Nc3ccc(N(CC)CC)cc3C)nc3ccccc3n12 | nt | 18µM* | nt | nt | 18µM* | nt
COc1cc2c(C#CCCO)c(-c3ccc(C#N)cc3)oc(=O)c2cc1OC | 6.5µM* | -20% | -3% | -14%[9.22 µM] | ? | 0
Cc1ccc(C2=NS(=O)(=O)N(C)C(C(=O)Nc3cc(C)n(CC(=O)N4CCC(C)CC4)n3)=C2)cc1 | -1% | ? | 5% | 0% | 21µM* | -7
Cc1ccc(NC(=O)C2CCN(S(=O)(=O)c3ccc4c(c3)NC(=O)C(C)S4)CC2)cc1Cl (configuration not stated) | -9% | 1.3µM* | 12% | -3% | 1.2µM* | 31
CCOC(=O)N1CCC(NC(=O)c2cnn3c(C(F)(F)F)cc(-c4cccc(OC)c4)nc23)CC1 | ? | 13µM* | ? | 15% | 16µM* | 28
Cc1ccc(C(=O)N/C(=C/c2ccc(-c3cc(C(F)(F)F)ccc3Cl)o2)C(=O)NCc2cccnc2)cc1 | 8% | ? | 2% | 1% | 23µM* | ?
Cc1cccc(/C(N)=N/OC(=O)N2c3ccccc3Sc3ccccc32)c1 | ? | ? | ? | -2% | 21µM* | 0
O=C(CSc1nnnn1C1CC2C=CC1C2)Nc1ccc(C(=O)O)cc1 (configuration not stated) | -2% | -15% | ? | 2% | 0% | 5
CCN(CC)C(=O)C1=C(C)N(Cc2ccc(F)cc2)C(=O)C(CC(=O)NCCCCc2ccccc2)C1 (configuration not stated) | nt | ? | nt | nt | 21µM* | -17
COc1ccc(-c2noc(CN3CCCC(OCc4ccccn4)C3)n2)cc1 (configuration not stated) | -6% | 16µM* | -2% | -4% | ? | 0
Cc1cc(C)c(NC(=O)CNC(=O)c2ccccc2OCc2c(C)noc2C)c(C)c1 | 26% | -22% | ? | ? | -26% | 7
COc1ccc(C2=NS(=O)(=O)N(C)C(C(=O)Nc3cc(OC)c(OC)c(OC)c3)=C2)cc1 | 7% | 12µM* | 11% | -6% | 15µM* | -25
COc1cccc(CCNC(=O)Cn2c(-c3cccs3)cc3ccccc32)c1 | nt | 21µM* | nt | nt | ? | nt
COC(=O)CC1C(=O)NCCN1C(=O)c1oc2c(C)c(C)ccc2c1C (configuration not stated) | nt | -2% | nt | nt | ? | 5
COc1cc(CCC(=O)OCC(=O)Nc2cc(S(=O)(=O)N3CCOCC3)ccc2Cl)cc(OC)c1OC | 25% | -17% | nt | 3% | -7% | 17
CCN(CC)S(=O)(=O)c1ccc(/C=C/C(=O)OCC(=O)NCc2cccs2)cc1 | ? | 21µM* | -6% | 1% | ? | 11
CCOC(=O)c1nc(Nc2ccccc2OC)c2ccccc2n1 | nt | 12µM* | nt | nt | 2.6µM* | nt
N#CC1=C(N)Oc2cc(N)ccc2C1c1ccc(F)cc1 (configuration not stated) | ? | ? | ? | ? | ? | -5
CCN(C(=O)CSc1nc(N)cc(=O)[nH]1)c1c(N)n(Cc2ccccc2)c(=O)[nH]c1=O | 4% | -7% | -2% | -47% | -23% | 0
COc1ccc(C2CC(c3ccccc3)n3nc(NC(=O)c4cccs4)nc3N2)cc1 (configuration not stated) | -6% | 1% | 0% | 0% | ? | -72*
C[C@H]1CN([C@@H](C)CO)C(=O)c2cc(Br)cnc2O[C@H]1CN(C)C(=O)C1CCC1 | nt | -16% | nt | nt | ? | -29
CC1CCN(CCc2nc3cc(NC(=O)COc4ccc(Cl)cc4)ccc3n2C)CC1 | 16µM* | ? | -1% | 18µM* | ? | -96*
SMILES | MCF10A rerep | DT40 TDP1 CPT | Chronic BCR inh | SW480 rereplic | TDP1 cell noCPT | IL1B secr inh
O=C1C=C(c2ccc(CO)cc2)C[C@@H](c2ccc(F)cc2)C1 | nt | -29% | nt | nt | 23µM* | 29
O=S(=O)(c1ccc(Cl)cc1)c1nc(-c2ccccc2Br)oc1N1CCOCC1 | nt | 18µM* | nt | nt | 23µM* | nt
CCCN(CCC)CCNC(=O)C1CCN(c2nc3ccc(CC)cc3s2)CC1 | nt | 8.2µM* | nt | nt | 6.5µM* | nt
O=C(NC1CC(=O)N(c2ccc(Cl)cc2)C1)C1CC1 (configuration not stated) | -3% | 5% | 22% | ? | 5% | -14
O=C(NCc1ccc(F)c(F)c1)c1ccc(-c2ccc(F)c(F)c2)c2ccoc12 | nt | 18µM* | nt | nt | 21µM* | ?
COc1ccc(CNC(=O)c2ccc3c(c2)CCN3S(=O)(=O)c2ccccc2)cc1 | nt | 12µM* | nt | nt | 18µM* | nt
COc1cc(SC)ccc1C(=O)Nc1cccc(C)n1 | ? | ? | ? | -1% | 5.8µM* | -70*
CCc1ccccc1NC(=O)c1cnc2sc(N3CCOCC3)nn2c1=O | nt | -4% | nt | nt | -11% | nt
CCCC1=Nc2cc(C(=O)N3CCCC3)ccc2Sc2ccc(C)cc21 | ? | ? | 3% | ? | ? | 12
O=C(N/N=C/c1ccc2c(c1)OCO2)c1cc(-c2ccccc2Cl)nc2ccccc12 | ? | 2% | ? | 20% | -7% | 24
O=C(CN1CCCCCCC1)NC(=O)NC1CCCCC1 | 16µM* | -13% | 18% | -3% | ? | 12
O=C1ON=C(c2ccccc2)/C1=C\c1ccco1 | 1% | -14% | 16% | 0% | -5% | 5

Bioassay records as filed in PubChem.
